What all share (assay): DAPPL (digital affinity profiling via proximity ligation, sequencing); 10 mM Tris-HCl pH 7.5, 50 mM NaCl, 1 mM DTT, 4% glycerol, room temperature, 30 min; GST-TFs on glutathione beads, 16-mer random dsDNA library, 0.1% formaldehyde crosslink after washing; high values mean tight binding
What all share (conditions): protein: recombinant; tags: N-terminal GST; dsDNA, one strand shown

The target in one assay is T1, FLI1 (Homo sapiens, UniProt Q01543 1-452).
T1 sequence: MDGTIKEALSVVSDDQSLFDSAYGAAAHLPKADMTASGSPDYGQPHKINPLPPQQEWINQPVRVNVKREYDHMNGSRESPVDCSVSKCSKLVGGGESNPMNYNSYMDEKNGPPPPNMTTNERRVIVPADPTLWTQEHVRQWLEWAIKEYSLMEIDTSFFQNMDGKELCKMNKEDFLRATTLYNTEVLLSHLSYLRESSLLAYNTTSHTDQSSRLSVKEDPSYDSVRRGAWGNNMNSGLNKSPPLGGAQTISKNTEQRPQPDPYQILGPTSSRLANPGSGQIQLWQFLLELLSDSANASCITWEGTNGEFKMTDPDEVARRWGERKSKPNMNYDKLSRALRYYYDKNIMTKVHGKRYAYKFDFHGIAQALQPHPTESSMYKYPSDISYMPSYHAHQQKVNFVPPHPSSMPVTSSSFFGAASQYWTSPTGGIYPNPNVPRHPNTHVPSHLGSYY
An outline of the steps:
(§1)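 Binding signal is given per hexamer as its read frequency for a factor divided by its frequency in the tag-only sample. GST-fused human transcription factors were expressed in yeast, captured on glutathione beads, barcoded with DNA and pooled with that sample, then incubated with 200 nmole of a 16-mer random double-stranded DNA library in Tris/NaCl/DTT/glycerol buffer for 30 min at room temperature. The pools were then washed, crosslinked, proximity-ligated, amplified by PCR and sequenced on an Illumina NextSeq500.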

For another assay, the target named is T2, ELK1 (Homo sapiens, UniProt P19419 1-428).
T2 sequence: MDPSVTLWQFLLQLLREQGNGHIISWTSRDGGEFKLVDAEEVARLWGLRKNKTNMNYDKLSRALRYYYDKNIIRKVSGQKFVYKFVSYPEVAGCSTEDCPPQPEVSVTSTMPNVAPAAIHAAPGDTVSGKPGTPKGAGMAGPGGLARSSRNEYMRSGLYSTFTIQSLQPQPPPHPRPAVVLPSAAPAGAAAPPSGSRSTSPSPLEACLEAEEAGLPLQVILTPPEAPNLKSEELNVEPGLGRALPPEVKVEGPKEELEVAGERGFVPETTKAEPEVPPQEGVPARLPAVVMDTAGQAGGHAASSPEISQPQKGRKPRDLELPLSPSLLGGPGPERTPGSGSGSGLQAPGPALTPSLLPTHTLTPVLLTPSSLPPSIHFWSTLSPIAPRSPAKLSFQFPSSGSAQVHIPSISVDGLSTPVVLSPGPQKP
An outline of the steps: as §1

Another assay concerns the target T3, GABPA (Homo sapiens, UniProt Q06546 1-454).
T3 sequence: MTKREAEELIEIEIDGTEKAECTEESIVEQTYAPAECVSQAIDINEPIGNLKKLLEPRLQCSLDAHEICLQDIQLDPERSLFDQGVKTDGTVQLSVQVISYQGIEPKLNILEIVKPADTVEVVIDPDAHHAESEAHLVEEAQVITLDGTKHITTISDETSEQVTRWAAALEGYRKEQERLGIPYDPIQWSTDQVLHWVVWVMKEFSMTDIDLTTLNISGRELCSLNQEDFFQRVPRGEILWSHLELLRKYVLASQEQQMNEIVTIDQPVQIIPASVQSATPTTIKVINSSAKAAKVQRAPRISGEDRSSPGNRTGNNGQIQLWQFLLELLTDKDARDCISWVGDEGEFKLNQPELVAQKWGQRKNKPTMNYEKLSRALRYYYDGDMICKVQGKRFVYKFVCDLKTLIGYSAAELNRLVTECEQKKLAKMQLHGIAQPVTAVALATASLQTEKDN
A digest of the protocol:
as §1

For another assay, the target named is T4, ERG (Homo sapiens, UniProt P11308 1-479).
T4 sequence: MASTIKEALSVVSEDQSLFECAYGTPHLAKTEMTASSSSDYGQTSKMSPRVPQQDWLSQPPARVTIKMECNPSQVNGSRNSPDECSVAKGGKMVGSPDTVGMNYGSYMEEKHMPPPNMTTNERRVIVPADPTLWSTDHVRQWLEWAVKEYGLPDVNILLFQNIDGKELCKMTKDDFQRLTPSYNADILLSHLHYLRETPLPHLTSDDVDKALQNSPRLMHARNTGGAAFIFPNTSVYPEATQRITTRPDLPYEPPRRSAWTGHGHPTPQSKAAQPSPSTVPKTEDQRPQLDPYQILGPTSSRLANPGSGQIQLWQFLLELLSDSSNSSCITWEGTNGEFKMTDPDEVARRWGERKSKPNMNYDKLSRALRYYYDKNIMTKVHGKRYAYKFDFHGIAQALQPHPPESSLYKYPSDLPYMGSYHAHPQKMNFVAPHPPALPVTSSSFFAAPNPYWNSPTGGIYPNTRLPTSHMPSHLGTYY
An outline of the steps:
as §1

Another assay addresses ELF1 (Homo sapiens, UniProt P32519 1-619). An outline of the steps:
as §1

The target of a further assay is T5, EHF (Homo sapiens, UniProt Q9NZC4 1-300).
T5 sequence: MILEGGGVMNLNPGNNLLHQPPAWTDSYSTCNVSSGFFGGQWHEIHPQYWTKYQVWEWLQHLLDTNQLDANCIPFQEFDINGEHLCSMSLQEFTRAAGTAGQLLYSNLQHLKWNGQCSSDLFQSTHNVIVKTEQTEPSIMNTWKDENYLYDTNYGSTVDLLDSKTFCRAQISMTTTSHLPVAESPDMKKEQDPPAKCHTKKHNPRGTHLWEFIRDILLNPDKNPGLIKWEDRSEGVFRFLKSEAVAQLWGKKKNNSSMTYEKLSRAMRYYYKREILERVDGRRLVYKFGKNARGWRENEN
An outline of the steps: as §1

The target in another assay is SPI1 (Homo sapiens, UniProt P17947 1-270). A digest of the protocol: as §1
For a further assay, the target named is SPIB (Homo sapiens, UniProt Q01892 1-262). An outline of the steps: as §1
Chain of SPIB (Q01892 whole entry): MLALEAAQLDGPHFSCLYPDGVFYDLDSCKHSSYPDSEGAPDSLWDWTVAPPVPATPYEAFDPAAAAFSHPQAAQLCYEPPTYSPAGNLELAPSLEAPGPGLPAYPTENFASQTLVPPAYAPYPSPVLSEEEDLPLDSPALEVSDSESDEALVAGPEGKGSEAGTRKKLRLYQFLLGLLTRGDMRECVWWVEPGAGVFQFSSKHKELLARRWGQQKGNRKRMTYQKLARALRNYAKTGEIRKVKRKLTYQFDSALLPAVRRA
Another assay concerns the target T6, ELK3 (Homo sapiens, UniProt P41970 1-407).
T6 sequence: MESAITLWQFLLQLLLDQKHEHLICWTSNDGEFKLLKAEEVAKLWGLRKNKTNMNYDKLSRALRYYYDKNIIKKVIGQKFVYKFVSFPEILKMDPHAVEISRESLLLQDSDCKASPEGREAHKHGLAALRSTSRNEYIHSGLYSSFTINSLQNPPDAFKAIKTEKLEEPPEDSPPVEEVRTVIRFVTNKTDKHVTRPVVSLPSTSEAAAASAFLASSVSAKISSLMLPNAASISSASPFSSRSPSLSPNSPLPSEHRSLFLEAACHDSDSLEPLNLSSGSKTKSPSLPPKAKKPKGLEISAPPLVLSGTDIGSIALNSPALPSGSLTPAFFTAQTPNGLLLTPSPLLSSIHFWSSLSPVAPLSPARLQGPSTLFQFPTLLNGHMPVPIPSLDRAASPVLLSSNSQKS
An outline of the steps: as §1

Here are results for 7 sequences from article PMC7862700, “An all-to-all approach to the identification of sequence-specific readers for epigenetic DNA modifications on cytosine”.

Chain of ELF1 (P32519 whole entry): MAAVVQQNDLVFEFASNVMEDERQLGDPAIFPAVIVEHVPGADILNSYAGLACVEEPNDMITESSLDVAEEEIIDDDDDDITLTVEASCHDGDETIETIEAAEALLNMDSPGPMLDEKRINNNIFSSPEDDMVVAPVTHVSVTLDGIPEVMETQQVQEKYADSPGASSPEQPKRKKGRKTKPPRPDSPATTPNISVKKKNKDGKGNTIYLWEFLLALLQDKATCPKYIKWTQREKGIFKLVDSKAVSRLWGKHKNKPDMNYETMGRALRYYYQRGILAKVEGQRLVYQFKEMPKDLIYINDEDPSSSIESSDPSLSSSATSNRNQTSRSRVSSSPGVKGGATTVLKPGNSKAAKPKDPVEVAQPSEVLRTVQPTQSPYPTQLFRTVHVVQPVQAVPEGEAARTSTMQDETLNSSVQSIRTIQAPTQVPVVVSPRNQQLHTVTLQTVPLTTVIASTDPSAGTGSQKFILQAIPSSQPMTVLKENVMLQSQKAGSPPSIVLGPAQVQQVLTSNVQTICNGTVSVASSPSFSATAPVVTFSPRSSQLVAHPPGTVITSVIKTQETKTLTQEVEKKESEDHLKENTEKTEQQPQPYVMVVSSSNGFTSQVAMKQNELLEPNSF

Consider GGATAT, for which the binding signal with FLI1 was 1.61 fold enrichment (6-mer frequency, TF over GST control); with ELK1 it was 1.65 fold enrichment (6-mer frequency, TF over GST control); in the assay with GABPA, 1.45 fold enrichment (6-mer frequency, TF over GST control); with ERG, 2 fold enrichment (6-mer frequency, TF over GST control); with ELF1 it was 1.48 fold enrichment (6-mer frequency, TF over GST control); in the assay with EHF it was 1.55 fold enrichment (6-mer frequency, TF over GST control). Moreover, the binding signal was 1.37 fold enrichment (6-mer frequency, TF over GST control) with SPI1; 1.58 fold enrichment (6-mer frequency, TF over GST control) with SPIB; 1.55 fold enrichment (6-mer frequency, TF over GST control) in the assay with ELK3.
Consider AAGTTG, for which the binding signal with FLI1 is 1.09 fold enrichment (6-mer frequency, TF over GST control); with ELK1, 1.07 fold enrichment (6-mer frequency, TF over GST control); in the assay with GABPA it was 1.1 fold enrichment (6-mer frequency, TF over GST control); with ERG, 1.08 fold enrichment (6-mer frequency, TF over GST control); with ELF1 it was 1.08 fold enrichment (6-mer frequency, TF over GST control); in the assay with EHF it was 1.14 fold enrichment (6-mer frequency, TF over GST control). In addition, the binding signal with SPI1 is 1.13 fold enrichment (6-mer frequency, TF over GST control); in the assay with SPIB it was 1.1 fold enrichment (6-mer frequency, TF over GST control); with ELK3, 1.11 fold enrichment (6-mer frequency, TF over GST control).
Take ACCGTC: the binding signal is 1.25 fold enrichment (6-mer frequency, TF over GST control) with FLI1; 1.21 fold enrichment (6-mer frequency, TF over GST control) with ELK1; 1.26 fold enrichment (6-mer frequency, TF over GST control) in the assay with GABPA; 1.15 fold enrichment (6-mer frequency, TF over GST control) with ERG; 1.19 fold enrichment (6-mer frequency, TF over GST control) with ELF1; 1.07 fold enrichment (6-mer frequency, TF over GST control) in the assay with EHF. Also, the binding signal with SPI1 was 1.18 fold enrichment (6-mer frequency, TF over GST control); with SPIB it was 1.09 fold enrichment (6-mer frequency, TF over GST control); with ELK3, 1.22 fold enrichment (6-mer frequency, TF over GST control).
As to GTCTTC, the binding signal with FLI1 is 1.4 fold enrichment (6-mer frequency, TF over GST control); with ELK1, 1.31 fold enrichment (6-mer frequency, TF over GST control); in the assay with GABPA it was 1.19 fold enrichment (6-mer frequency, TF over GST control); in the assay with ERG it was 1.42 fold enrichment (6-mer frequency, TF over GST control); with ELF1 it was 1.43 fold enrichment (6-mer frequency, TF over GST control); with EHF it was 1.31 fold enrichment (6-mer frequency, TF over GST control). The binding signal with SPI1 is 1.28 fold enrichment (6-mer frequency, TF over GST control); in the assay with SPIB, 1.29 fold enrichment (6-mer frequency, TF over GST control); with ELK3 it was 1.17 fold enrichment (6-mer frequency, TF over GST control).
Regarding CATTTC, the binding signal is 1.8 fold enrichment (6-mer frequency, TF over GST control) with FLI1; 1.86 fold enrichment (6-mer frequency, TF over GST control) with ELK1; 1.64 fold enrichment (6-mer frequency, TF over GST control) with GABPA; 2.07 fold enrichment (6-mer frequency, TF over GST control) in the assay with ERG; 1.63 fold enrichment (6-mer frequency, TF over GST control) with ELF1; 1.77 fold enrichment (6-mer frequency, TF over GST control) with EHF. In addition, the binding signal with SPI1 is 1.97 fold enrichment (6-mer frequency, TF over GST control); in the assay with SPIB it was 1.85 fold enrichment (6-mer frequency, TF over GST control); with ELK3, 1.67 fold enrichment (6-mer frequency, TF over GST control).
TAGAAG: the binding signal with FLI1 is 1.05 fold enrichment (6-mer frequency, TF over GST control); with ELK1, 1.19 fold enrichment (6-mer frequency, TF over GST control); in the assay with GABPA, 1.15 fold enrichment (6-mer frequency, TF over GST control); in the assay with ERG, 1.19 fold enrichment (6-mer frequency, TF over GST control); with ELF1 it was 1.23 fold enrichment (6-mer frequency, TF over GST control); with EHF, 1.15 fold enrichment (6-mer frequency, TF over GST control). For the same sequence, the binding signal was 1.24 fold enrichment (6-mer frequency, TF over GST control) in the assay with SPI1; 1.24 fold enrichment (6-mer frequency, TF over GST control) with SPIB; 1.13 fold enrichment (6-mer frequency, TF over GST control) in the assay with ELK3.
With ATCTGT, the binding signal was 1.25 fold enrichment (6-mer frequency, TF over GST control) in the assay with FLI1; 1.24 fold enrichment (6-mer frequency, TF over GST control) with ELK1; 1.18 fold enrichment (6-mer frequency, TF over GST control) with GABPA; 1.19 fold enrichment (6-mer frequency, TF over GST control) with ERG; 1.18 fold enrichment (6-mer frequency, TF over GST control) in the assay with ELF1; 1.11 fold enrichment (6-mer frequency, TF over GST control) in the assay with EHF. Moreover, the binding signal is 1.13 fold enrichment (6-mer frequency, TF over GST control) in the assay with SPI1; 1.14 fold enrichment (6-mer frequency, TF over GST control) with SPIB; 1.07 fold enrichment (6-mer frequency, TF over GST control) in the assay with ELK3.
